# Experimental data as given in the supplement of paper PMC10338343.
# ± gives the standard deviation.
# Tests used:
# [1] = tested on: MILI (PIWIL2) piRISC loaded with L1MC piRNA (26 nt); assay: pre-steady-state target cleavage rate (min^-1); guide: L1MC piRNA 5'p-UAACUAAAUACUAUGCAAGCUGUAGG; higher = faster piRNA-guided slicing of the target;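 further: 1 nM active piRISC with 0.1 nM target library at 33 °C single turnover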
# Method in brief: (§1)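 A burst-and-steady-state fit was used to obtain the pre-steady-state cleavage rate. The input data were sequencing reads of uncleaved targets, normalised to depth and to weakly complementary targets, from a […] transcribed, DNA-blocked target RNA library mixed with 1 nM active affinity-purified piRISC holding one synthetic guide, with or without 500 nM GTSF1 partner protein, in HEPES–potassium acetate buffer at 33 °C for 0–8 or 0–960 min. Three trials were pooled and k3 was capped at 0.0001 min^-1.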
# [2] = tested on: EfPiwi piRISC loaded with L1MC piRNA (26 nt); assay: pre-steady-state target cleavage rate (min^-1); auxiliary factor: 500 nM Ephydatia muelleri Gtsf1; guide: L1MC piRNA 5'p-UAACUAAAUACUAUGCAAGCUGUAGG; MIWI and MILI are mouse PIWI proteins and EfPiwi is from a freshwater sponge; tags in brackets are library labels; higher = faster piRNA-guided slicing of the target
# Method in brief: as §1
# [3] = auxiliary factor: 500 nM mouse GTSF1
# [4] = auxiliary factor: none (no GTSF1)
Sequence,"pre-steady-state target cleavage rate [1, 3]","pre-steady-state target cleavage rate [1, 4]",pre-steady-state target cleavage rate [2]
UCCUGCAACAGGUUGCAUAGUAUUUAGUUA,0.248 ± 0.022,0.00771 ± 0.0033,0.018 ± 0.0035
UCCUGGAACUGCUUGCAUAGUAUUUAGUUA,0.228 ± 0.016,0.00612 ± 0.002,0.0203 ± 0.006
UCCUCCUACAGCUAGCAUUGUAUUUAGUUA,0.184 ± 0.013,0.00496 ± 0.0019,0.0127 ± 0.0042
UCCUCCUACUGGUUGCAUAGUAUUUAGUUA,0.226 ± 0.021,0.00818 ± 0.0021,0.1 ± 0.025
UCCUGGAUGAGCUUGCAAAGUAUUUAGUUA,0.0794 ± 0.011,0.00483 ± 0.0028,0.0322 ± 0.0094
UCCUCCUUCAGCUUGCAUAGUAUAUAGUUA,0.216 ± 0.022,0.00364 ± 0.0025,0.0124 ± 0.0058
UCCUGGAUCAGCUUGCAAAGUAUUUAGUUA,0.151 ± 0.015,0.00946 ± 0.0023,0.0218 ± 0.0057
UCCUGGAUGUGCUUGCAUAGUAUUUAGUCA,0.117 ± 0.018,0.00487 ± 0.0035,0.00263 ± 0.0019
UCCUGGAUGAGAUUGCAUAGUAUUUAGUUA,0.153 ± 0.014,0.011 ± 0.0024,0.00463 ± 0.0025
UCCUGCUACAGCUUGCUAGUAUUUAGUUA,0.0195 ± 0.0079,0.00519 ± 0.002,0.00473 ± 0.0031
UCCUGCUACAGCUUGCAUUGUAUUUUGUUA,0.159 ± 0.024,0.00301 ± 0.0027,0.00346 ± 0.0021
UCCUGGAUGAGCUUCAUAGUAUUUAGUUA,0.0977 ± 0.012,0.00515 ± 0.002,0.00394 ± 0.0033
UCCUGGUAGAGCUUGCAUAGUAUAUAGUUA,0.207 ± 0.027,0.00638 ± 0.0021,0.0131 ± 0.0051
UCCUGGAUGUGCUUGCAUAGUAUUUAGUA,0.111 ± 0.019,0.00483 ± 0.0024,0.00405 ± 0.002
UCCUGCUACACCUUGCAUAGUAAUUAGUUA,0.157 ± 0.026,0.00684 ± 0.002,0.00647 ± 0.0028
UCCUGGAUCAGGUUGCAUAGUUUUUAGUUA,0.023 ± 0.0088,0.00644 ± 0.0022,0.00481 ± 0.0024
UCCUGGAACAGCUUCAUAGUAUUUAGUUA,0.252 ± 0.015,0.00361 ± 0.0026,0.0107 ± 0.0034
UCCUGCAACAGCUUGCAUAGUUUUUAGUUA,0.0613 ± 0.0099,0.00354 ± 0.0029,0.00727 ± 0.0019
UCCUGGUACAGGCUUGCAUAGUAUUUAGUUA,0.203 ± 0.026,0.0131 ± 0.0043,0.00759 ± 0.0028
UCCUGGAUGAGCUUGCAUAGUAUUUAGUGA,0.193 ± 0.025,0.00439 ± 0.003,0.00681 ± 0.0032
UCCUGGAUCAGCAUGCAUAGUAUUUAGUUA,0.314 ± 0.019,0.0108 ± 0.0031,0.12 ± 0.026
UCCUGGAUGUCCGUGCAUAGUAUUUAGUUA,0.0403 ± 0.011,0.00675 ± 0.0027,0.00483 ± 0.0024
UCCUGCAACAGCUUGCAAAGUAUUUAGUUA,0.166 ± 0.012,0.00683 ± 0.0024,0.022 ± 0.0052

Sequence,"pre-steady-state target cleavage rate [1, 3]","pre-steady-state target cleavage rate [1, 4]",pre-steady-state target cleavage rate [2]
UCCUGGAACAGCUUGCAUAGUAUCUAGUUA,0.213 ± 0.03,0.00512 ± 0.0024,0.0068 ± 0.0027
UCCUCCUACAGCUUGUAUAGUAUUUAGUUA,0.305 ± 0.018,0.00822 ± 0.0025,0.143 ± 0.033
UCCUCCUACAGGUUGCAAAGUAUUUAGUUA,0.142 ± 0.0086,0.00921 ± 0.002,0.0547 ± 0.011
UCCUCCUACAGCUUGCAUAGUAUUUAGUUU [g2:g26:cont:t1U],0.35 ± 0.02,0.0339 ± 0.0087,0.265 ± 0.062
UCCUGGUACAGCUUGCAUAGUAUUAUGUUA,0.131 ± 0.032,0.00435 ± 0.0031,0.00349 ± 0.0025
UCCUGGAUGUGAUUGCAUAGUAUUUAGUUA,0.115 ± 0.015,0.00851 ± 0.0026,0.00623 ± 0.0031
UCCUGGAUGAGCUAGCAUUGUAUUUAGUUA,0.0518 ± 0.0092,0.00446 ± 0.0025,0.00519 ± 0.0032
UCCUGGAUGUGCUUGCAUAGUAAUUAGUUA,0.095 ± 0.013,0.00684 ± 0.0024,0.00847 ± 0.0037
UCCUCGUACAGCUUGCAUAGUAUUUAGUAA,0.24 ± 0.014,0.00621 ± 0.0022,0.00794 ± 0.0029
UCCUGGUACACCUUGCAUAGUAAUUAGUUA,0.491 ± 0.14,0.00374 ± 0.0032,0.00464 ± 0.0027
UCCUGGAUCAGCUUGCAUAGUAAUAAGUUA,0.189 ± 0.019,0.00409 ± 0.0028,0.00234 ± 0.0018
UCCUGGUACAGGUUGCAUAGUAUUAAGUUA,0.326 ± 0.072,0.00893 ± 0.0037,0.00485 ± 0.0027
UCCUCCUACAGGAUGCAUAGUAUUUAGUUA,0.273 ± 0.013,0.00736 ± 0.0024,0.0467 ± 0.011
UCCUGCUACAGAUUGCAUAGUAUUUAGUUA,0.299 ± 0.015,0.0107 ± 0.0034,0.0138 ± 0.0034
UCCUCCUACAGGUUGCAUAGUAUAUAGUUA,0.219 ± 0.022,0.00587 ± 0.0019,0.0129 ± 0.0046
UCCUGGAACAGCUUGCAUAGUAUGUAGUUA,0.206 ± 0.034,0.00343 ± 0.003,0.00302 ± 0.0021
UCCUCCUUCUGCUUGCAUAGUAUUUAGUUA,0.269 ± 0.018,0.00966 ± 0.002,0.11 ± 0.028
UCCUGCUACAGCUUGCUAAGUAUUUAGUUA,0.176 ± 0.018,0.00399 ± 0.0022,0.00353 ± 0.0029
UCCUGGUACAGCUUGCAUAGUAUUAAGUUA,0.252 ± 0.041,0.00423 ± 0.0038,0.00521 ± 0.0021
UCCUGCUACAGGUUGCAUACUAUUUAGUUA,0.0385 ± 0.0068,0.00412 ± 0.002,0.00621 ± 0.0019
UCCUCCUACAGCAUGCAUAGUAUUAAGUUA,0.2 ± 0.023,0.00348 ± 0.0026,0.00654 ± 0.0033
UCCUGCUACAGCUUCCAUUGUAUUUAGUUA,0.157 ± 0.029,0.00322 ± 0.0022,0.00266 ± 0.0018
UCCUGGAUGAGCUUGCAUAGUACUUUAGUUA,0.0613 ± 0.0089,0.00632 ± 0.0026,0.00806 ± 0.003
